Screening data deposited in PubChem by National Center for Advancing Translational Sciences (NCATS).
PLK1 PBD inh: qHTS for Inhibitors of PLK1-PDB (polo-like kinase 1 - polo-box domain): Primary Screen | Serine/threonine-protein kinase PLK1 (Homo sapiens), P53350 | Plk1 PBD binding of FITC phosphopeptide, fluorescence polarization | Potency, µM, for the others: max response, negative = inhibition, most hits filed as inhibitors | 360,000 compounds, 2.8% hits | AID 720504, 2013; note: potency is the fitted concentration of half-maximal effect; series mostly up to about 57 µM; % is set by controls: 0 for no effect and ±100 for the full control effect; nearly all actives have a fitted effect of over 65% in size
VDR inh: Inhibitors of the vitamin D receptor (VDR): qHTS. Potency, µM, for inactives: max response, negative = inhibition, most hits filed as inhibitors. 400,000 compounds, 0.93% hits. VDR-SRC2-3 peptide fluorescence polarization, 2 h; note: potency is the fitted concentration of half-maximal effect; % is set by controls: 0 for no effect and ±100 for the full control effect
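After 23 nl compound addition and a short centrifugation, plates sat for 2 hours at ambient temperature; polarization of fluorescence then indicated loss of VDR binding to peptide SRC2-3.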
GLS inh: qHTS for Inhibitors of Glutaminase (GLS); AID 624170, 2012; Potency, µM (highest dose often 45.5 µM), for the others: at the top dose activity change, negative = inhibition, actives largely listed as inhibitors; GLS enzymatic activity, qHTS titration; 410,000 compounds, 0.21% hits; Glutaminase kidney isoform, mitochondrial (Homo sapiens), O94925; note: potency is the fitted concentration of half-maximal effect; % is set by controls: 0 for no effect and ±100 for the full control effect
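Compounds were pin-transferred onto hKGA, after which L-glutamine (1 mM solution) and a detection mix of glutamate oxidase, HRP and Amplex Red were added. Initial and 30 min RT fluorescence reads were collected.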
PI4K2A block: qHTS for small molecular inhibitors of PI4K2A. activity change, negative = inhibition, % at 76.9 µM. Phosphatidylinositol 4-kinase type 2-alpha (Homo sapiens), Q9BTU6. 420,000 compounds, 0.13% hits. purified PI4K2A, ADP-Glo luminescence, 1 h; stronger effect = lower value. AID 1346378, 2018; in the data active = activity change below about -50%; inconclusive = mostly about -30% to -49%;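 note: -100% = wells without enzyme as full effect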
Target sequence (Q9BTU6 whole entry, looked up): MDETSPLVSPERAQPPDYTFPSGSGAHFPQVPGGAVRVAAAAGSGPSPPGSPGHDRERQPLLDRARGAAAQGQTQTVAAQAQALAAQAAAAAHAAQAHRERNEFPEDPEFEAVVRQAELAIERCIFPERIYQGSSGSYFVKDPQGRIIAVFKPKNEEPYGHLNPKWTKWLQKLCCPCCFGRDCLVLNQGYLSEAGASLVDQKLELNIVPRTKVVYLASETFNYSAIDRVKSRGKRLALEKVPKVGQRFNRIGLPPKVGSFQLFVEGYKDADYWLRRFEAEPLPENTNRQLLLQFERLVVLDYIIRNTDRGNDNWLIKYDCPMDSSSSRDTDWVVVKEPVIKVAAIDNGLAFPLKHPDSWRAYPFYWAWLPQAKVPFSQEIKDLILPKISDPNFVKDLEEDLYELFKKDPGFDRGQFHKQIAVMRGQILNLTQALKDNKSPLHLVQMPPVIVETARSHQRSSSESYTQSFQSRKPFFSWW
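PI4K2A activity was measured by ADP-Glo luminescence: enzyme (4 ug/mL stock) and phosphatidylinositol (1.2 mM stock) in Tris pH 7.5/MgCl2/EGTA/Triton X-100 buffer were reacted with ATP (300 microM stock) for one hour at ambient temperature.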
GCN5L2 inh: qHTS Assay for Inhibitors of GCN5L2; Histone acetyltransferase KAT2A (Homo sapiens), Q92830; GCN5L2 HAT assay, ThioGlo1 CoA-SH fluorescence; Potency, µM (titrated, usually from 58.9 µM), for the others: at the top dose activity change, negative = inhibition, usual class: inhibitors; 390,000 compounds, 0.21% hits; AID 504327, 2011; note: potency is the fitted concentration of half-maximal effect; % is set by controls: 0 for no effect and ±100 for the full control effect
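qHTS, 1536-well. 20nM enzyme, pH 7.5 HEPES/EDTA/Tween-20 buffer; 15 min compound preinc., RT. Start: 75uM H3(1-25), 70uM AcCoA, 50uM ThioGlo1. Read Ex340/Em540 at t=0 (autofluorescence flag) and t=20 min.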
VDR confirm: qHTS for Inhibitors of the vitamin D receptor (VDR): Hit Validation in Primary Screen | AID 602199, 2012 | 840 compounds, 89% hits | Potency, µM, hits mostly inhibitors | shares compounds with VDR inh | VDR-coactivator inhibition assay, qHTS confirmation; note: potency is the fitted concentration of half-maximal effect
VDR FP fluor: qHTS for Inhibitors of the vitamin D receptor (VDR): Hit Validation using a Fluorescein Assay; shares compounds with VDR inh; VDR-coactivator binding, fluorescein fluorescence polarization; Potency, µM (top dose mostly 57.1 µM), without a hit: top-dose activity change, negative = inhibition, actives largely listed as inhibitors; 840 compounds, 48% hits; AID 602200, 2012; note: potency is the fitted concentration of half-maximal effect
VDR bla reporter: qHTS for Inhibitors of the vitamin D receptor (VDR): Hit Validation using a Beta-Lactamase Assay; shares compounds with VDR inh; VDR beta-lactamase reporter cells, FRET ratio; cells co-treated with VDR agonist LG190178; Potency, µM (doses to about 46.1 µM), without a hit: at the top dose activity change, negative = inhibition, most hits filed as inhibitors; 840 compounds, 23% hits; note: potency is the fitted concentration of half-maximal effect; % is set by controls: 0 for no effect and ±100 for the full control effect
VDR viability: qHTS for Inhibitors of the vitamin D receptor (VDR): Hit Validation using a Cytotoxicity Assay. shares compounds with VDR inh. 840 compounds, 18% hits. cytotoxicity counter-screen, cell viability, qHTS. Potency, µM (doses to about 48.3 µM), without a hit: top-dose activity change, negative = cytotoxicity, most hits filed as cytotoxic;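 note: potency is the fitted concentration of half-maximal effect; plate controls were DMSO for no effect and high-concentration cycloheximide for full effect; nearly all actives have a fitted effect of over 75% in size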
TbPYK confirm: qHTS of Trypanosoma Brucei Inhibitors: Confirmatory Assay for Cherry-picked Compounds | shares compounds with PLK1 PBD inh | recombinant TbPYK, Kinase-Glo ATP luminescence | Potency, µM (top dose mostly 76.9 µM), for inactives: at the top dose activity change, negative = inhibition, usual class: inhibitors | 890 compounds, 67% hits | AID 720569, 2013; note: potency is the fitted concentration of half-maximal effect; % is set by controls: 0 for no effect and ±100 for the full control effect; nearly all actives have a fitted effect of over 70% in size
TbPYK orthogonal: qHTS of Trypanosoma Brucei Inhibitors: Orthogonal Assay for Cherry-picked Compounds. shares compounds with PLK1 PBD inh. recombinant TbPYK, ADP-Glo luminescence, 60 min. Potency, µM (top dose mostly 76.9 µM), for the others: at the top dose activity change, negative = inhibition, actives largely listed as inhibitors. 890 compounds, 62% hits; note: potency is the fitted concentration of half-maximal effect; % is set by controls: 0 for no effect and ±100 for the full control effect; nearly all actives have a fitted effect of over 75% in size
* = called active by the depositor; i = inactive; u = inconclusive; x = no result given; [ ] = another dose, or the depositor's remark. A selection: hits, their analogues and other compounds. The true share with any hit is near 3.1%. Unless noted, calls come from the whole dose curve; as a rule, active = well fitted curve in the direction sought with a large enough effect; inconclusive = small, poorly fitted or top-dose-only effect, or another doubt; inactive = no such curve, though single readings can be large; an effect the other way counts as inactive or inconclusive.

SMILES	PLK1 PBD inh	VDR inh	GLS inh	PI4K2A block	GCN5L2 inh	VDR confirm	VDR FP fluor	VDR bla reporter	VDR viability	TbPYK confirm	TbPYK orthogonal
c1cnc(N2CC[C@@]3(CCCNC3)C2)nc1	x	u	x	x	-4%	x	x	x	x	x	x
O=C1NC(=O)C(=Cc2cc(Cl)ccc2OCc2ccc(C(=O)O)cc2)C(=O)N1	7.5µM*	50µM*	2%	-22	-1%	u	u	26%	19%	25µM*	32µM*
C=CCC1([C@H](C)CCC)C(=O)NC(=O)NC1=O	x	x	x	i	x	x	x	x	x	x	x
CCN(CC)c1ccc(NC(=O)c2cccc(C)c2)cc1S(=O)(=O)Nc1ccccc1OC	3µM*	50µM*	1%	1	-13%	u	u	8%	-3%	u	u
O=C(O)C1CN(CP(=O)(O)O)CCN1 (centres undefined)	x	10%	x	x	-27%	x	x	x	x	x	x
CC1CCN(C(CC(=O)c2ccccc2)C(=O)c2ccccc2)CC1 (centres undefined)	u	25µM*	u	6	x	11*	u	u	u	20µM*	13µM*
CCC(=O)C(CC(C)N(C)C)(c1ccccc1)c1ccccc1 (centres undefined)	x	x	x	i	x	x	x	x	x	x	x
CCCCn1c(O)c(C(=O)/C=C/c2ccc3c(c2)OCO3)c(=O)[nH]c1=O	-16%	u	7%	-10	-21%	11*	u	u	18%	x	x
COc1cc(/C=C2\C(=O)NC(=O)N(c3ccccc3)C2=O)c([N+](=O)[O-])cc1OC	12µM*	45µM*	-7%	-9	2%	27*	20µM*	53%	29%	16µM*	35µM*
O=C(/C=C/c1ccc2c(c1)OCO2)c1c(O)n(CCC2=CCCCC2)c(=O)[nH]c1=O	u	u	19%	-6	29%	5.6*	u	21µM*	-5%	x	x
COc1cccc(C2CC3C(=O)C=CC2N3Cc2ccccc2)c1 (centres undefined)	-19%	u	7%	-4	1%	18*	u	21µM*	17%	x	x
COc1cc(CC(C)N)cc2c1OCO2 (centres undefined)	x	x	2%[99.4 µM]	i	x	x	x	x	x	x	x
Cc1ccc(/C=C2\C(=O)NC(=S)N(c3cccc(F)c3)C2=O)o1	2.7µM*	-9%	u	-5	-28%	x	x	x	x	16µM*	25µM*
COc1ccc(CCNc2oc(-c3ccc(OC)c(OC)c3)nc2P(=O)(OC)OC)cc1OC	-5%	-18%	u	2	31%	x	x	x	x	x	x
Cc1cc(/C=C2/C(=O)NC(=O)N(c3ccccc3)C2=O)c(C)n1-c1ccc(F)cc1	u	-26%	-1%	-3	x	x	x	x	x	x	x
CC(=O)c1ccc2c(c1)C1C(Cl)C(Sc3ccccc3[N+](=O)[O-])CC1C(c1ccccc1[N+](=O)[O-])N2 (centres undefined)	-11%	16%	5%	-5	-11%	x	x	x	x	x	x
Nc1ccc(Cl)cc1C(=O)c1ccccc1F	x	x	x	0	x	x	x	x	x	x	x
Cc1nn(Cc2ccccc2)c(C)c1C=C1C(=O)NC(=S)NC1=O	15µM*	25µM*	-6%	-3	0%	9.5*	u	u	-4%	6.3µM*	u
CCOP(=O)(OCC)C(O)c1ccccc1 (centres undefined)	-4%	-7%	-1%	-1	0%	x	x	x	x	x	x
C[C@H]1[C@@H]2Cc3ccc(O)cc3[C@]1(C)CCN2C	x	x	54%[231 µM]	x	x	x	x	x	x	x	x
Oc1ccc2c3c1O[C@H]1[C@@H](O)C=CC4[C@@H](C2)NCC[C@@]341 (some centres undefined)	x	x	-7%	x	x	x	x	x	x	x	x
CCOC(=O)[C@]12Cc3ccccc3[C@H]1N(C(C)C)C(=O)c1ccccc12	u	x	0%	5	x	x	x	x	x	22µM*	32µM*
COc1ccc(Cn2c(=O)oc3ccccc32)cc1F	7%	-13%	-2%	-5	1%	x	x	x	x	x	x
CN1C(=O)NC(=O)/C(=C\C=C\c2ccccc2[N+](=O)[O-])C1=O	1.2µM*	11µM*	2%	-10	-18%	4.2*	u	u	-7%	16µM*	32µM*
O=C1NC(=O)C(=Cc2ccc(Sc3ccccc3)o2)C(=O)N1	0.67µM*	40µM*	u	-23	-25%	11*	u	u	u	32µM*	35µM*
CC1CCN(S(=O)(=O)c2ccc(NN=C(C#N)C#N)cc2)CC1	x	x	x	x	-21%	x	x	x	x	x	x
